# Screening results: PubChem BioAssay, National Center for Advancing Translational Sciences (NCATS)
# Hits are enriched below; roughly 3.7% of the tested compounds scored in any of these assays.
# Sm TGR inh: inhibitors of Schistosoma mansoni thioredoxin glutathione reductase; Q962Y6; purified TGR, DTNB reduction, TNB absorbance 405 nm; Potency, µM (series often up to 114 µM), for inactives: top-dose activity change, negative = inhibition, most hits filed as inhibitors; actives 3% (n = 360,000); further: nearly all actives have a fitted effect of over 60% in size
#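 First, TGR (20 nM dispensed) and NADPH were mixed with compound. Second, a 15 min room-temperature incubation followed. Third, further NADPH and then DTNB were added to start the reaction. Finally, TNB absorbance was monitored kinetically.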
# FMDV inh: antivirals against foot and mouth disease virus; FMDV antiviral cell-based qHTS; Potency, µM (highest dose often 57.9 µM), without a hit: top-dose activity change, negative = inhibition, usual class: inhibitors; actives 1.2% (n = 410,000); calls by dose curve; tested in HEK293T cells; further: read-out not given here; nearly all actives have a fitted effect of over 45% in size
# TbPYK inhibitor: inhibitors of Trypanosoma brucei pyruvate kinase. Q57TT1. TbPYK enzyme, Kinase-Glo Plus ATP luminescence, 45 min. Potency, µM (doses to about 76.8 µM), inactives show at the highest dose activity, negative = inhibition, hits mostly inhibitors. actives 0.12% (n = 410,000). AID 624173; further: nearly all actives have a fitted effect of over 50% in size
#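 ADP (130 uM final) triggers the TbPYK reaction after compound addition; incubation is 45 min at room temperature. Kinase-Glo Plus is then added and luminescence imaged. Normalized data are fitted to concentration-effect curves.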
# RE007 growth inh: less growth of the S. pombe RE007 Vpr strain; actives 0.21% (n = 360,000); Potency, µM (titrated, usually from 92.2 µM), for the others: top-dose activity change, negative = less growth, usual class: inhibitors; S. pombe RE007 Vpr strain, BacTiter-Glo ATP luminescence, 24 h; active means well fitted falling curve with a large enough effect; inconclusive means small, poorly fitted or top-dose-only effect; inactive means no such curve, though single readings can be large or run the other way; further: nearly all actives have a fitted effect of over 50% in size
#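 Fission yeast strain RE007, carrying one chromosomally integrated HIV-1 vpr copy, was seeded at OD 0.01 in PMG+AL medium with 23 nL pinned compound. After 24 h at 30 °C and 99% humidity, viability was read by BacTiter-Glo luminescence.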
# The depositor's hits bear a star; ? = inconclusive; . = no result shown; [ ] = remark or other dose. Unless noted, the call rests on the fitted dose curve; in most records, active means well fitted curve in the direction sought with a large enough effect; inconclusive means small, poorly fitted or top-dose-only effect, or another doubt; inactive means no such curve, though single readings can be large; an effect the other way counts as inactive or inconclusive. On the % scale 0 is the no-effect control and ±100 the full control effect; potency means the concentration at half of the fitted maximal effect.
SMILES,Sm TGR inh,FMDV inh,TbPYK inhibitor,RE007 growth inh
CCN(CC)S(=O)(=O)c1ccc(NC(=O)c2ccc(N(C)S(C)(=O)=O)cc2)cc1,-2%,4µM*,-1%,-6%
CCOC(=O)N1CCN(C(=O)CS(=O)(=O)Cc2nc(-c3ccccc3F)oc2C)CC1,-30%,-21%,-17%,-13%
COc1ccc(S(=O)(=O)NCC(c2ccco2)N2CCN(c3ccccc3F)CC2)cc1OC (centres undefined),-4%,-8%,-6%,.
CN(C)c1ccc(CNC(=O)Cn2c(=O)oc3cc(S(=O)(=O)N4CCCCCC4)ccc32)cc1,-12%,?,4%[15.4 µM],.
C=C1C(O)[C@@H]2O[C@]3(CC[C@H](/C=C/C(C)[C@@H]4CC(C)=CC5(O[C@H](C[C@@](C)(O)C(=O)O)CCC5O)O4)O3)CC[C@H]2O[C@@H]1C(O)CC(C)[C@H]1OC2(CCCCO2)CCC1C (some centres undefined),.,1µM*,4%,?
COc1ccc(N2C(=O)CSC23C(=O)N(CC(=O)NCCc2ccccc2)c2ccccc23)cc1 (centres undefined),3%,-10%,-2%,.
O=C(Nc1ccc(N2CCN(C(=O)c3ccccc3)CC2)cc1)c1ccc2c(c1)OCO2,16%,-9%,5%,4%
COc1cccc(N2CCN(c3ccc4nnc(CCC(=O)O)n4n3)CC2)c1,0%,-19%,-3%,.
O=C(CCc1ccccc1)NCc1ccncc1,-1%,-5%,-5%,-14%
COc1cccc(CNC(=O)C(=O)NCC(c2cccs2)S(=O)(=O)c2cccs2)c1 (centres undefined),25µM*,?,-1%,.
O=C(O)c1cc(/C=C/C(=O)c2cc(F)ccc2O)c2c(c1)COCO2,28µM*,?,-8%,-17%
COc1ccc(-c2n[nH]c(C)c2-c2cscn2)c(O)c1,7%,-11%,3%,0%
CNc1ccccc1C(=O)N1CCc2c([nH]c3ccccc23)C1=O,.,44%,.,.
O=C1c2c(O)cccc2C(C2OC(CO)[C@@H](O)[C@H](O)[C@H]2O)c2cc(CO)cc(O)c21 (some centres undefined),40µM*,-24%,-1%,-29%
COc1ccc2c(CC#N)c[nH]c2c1,50µM*,8%,2%,-9%
N#CC(C#N)=C1c2cc(S(=O)(=O)NCCO)ccc2-c2ccc(S(=O)(=O)NCCO)cc21,4.5µM*,-17%,5%,1%
CCN(CC)c1nc2ccccc2nc1C(=O)Nc1cc(OC)c(OC)c(OC)c1,-10%,?,0%,.
CCn1c(=S)sc2c(=O)n(-c3ccccc3)c(SC)nc21,-28%,18µM*,-5%,-7%
CCOC(=O)c1sc(N2C(=O)C(O)=C(C(=O)c3ccco3)C2c2ccco2)nc1C (centres undefined),25µM*,-5%,-27%,-11%
COc1cccc(CN(C)C(=O)CNC(=O)c2sc3ccccc3c2Cl)c1OC,2%,40µM*,-13%,4%
O=C1C=C(N(CCO)Cc2ccccc2)c2ccccc2C1=O,?,14µM*,-5%,-30%
Cc1ccc(S(=O)(=O)N(CC(=O)NCCSCc2ccco2)c2cc(C)ccc2C)cc1,.,-14%,3%,2%
CC(=O)c1ccc(NC(=S)Nc2ccc3cn[nH]c3c2)cc1,20µM*,27%,1%,-8%
C/C(=C\c1ccccc1)C1Nc2cccc3cccc(c23)N1,13µM*,.,.,.
O=C(c1ccccc1)C(Cc1ccccc1)N1CCOCC1 (centres undefined),.,-14%,-3%,7%
SMILES,Sm TGR inh,FMDV inh,TbPYK inhibitor,RE007 growth inh
O=C(NCC(c1ccc2c(c1)OCO2)N1CCOCC1)C(=O)Nc1ccccc1 (centres undefined),11%,5%,-2%,.
c1ccc(-c2cc(-c3ccccc3)[n+](-c3ccccc3)c(-c3ccccc3)c2)cc1,11%,18µM*,-11%,-9%
CCCN1CCC(NC(=O)CC2C(=O)NCCN2Cc2ccccc2C)CC1 (centres undefined),-14%,20%,-8%,3%
CCOc1ccc(N(C)S(=O)(=O)c2cc(-c3cc(C)no3)ccc2CC)cc1,3%,18µM*,1%,6%
CO[C@H]1C[C@@H]2CC[C@@H](C)[C@@](O)(O2)C(=O)C(=O)N2CCCC[C@H]2C(=O)O[C@H]([C@H](C)C[C@@H]2CC[C@@H](OC(=O)C(C)(CO)CO)[C@H](OC)C2)CC(=O)[C@H](C)/C=C(\C)[C@@H](O)[C@@H](OC)C(=O)[C@H](C)C[C@H](C)/C=C/C=C/C=C/1C,.,.,-4%,.
Cc1ccc2c(c1)C1CCCC3C1N2CC(=O)N3Cc1ccccc1 (centres undefined),50µM*,.,.,.
COc1cc(NC(=O)CSc2nc3ccccc3nc2Cc2ccc(Cl)cc2)cc(OC)c1,-2%,2.5µM*,-9%[15.4 µM],.
COC(=O)c1ccc(NC(=O)c2nn(C)c3c2CS(=O)(=O)c2ccccc2-3)cc1,7%,-12%,1%,.
c1ccc2c(c1)OCC(c1csc3ncnc(N4CCCCC4)c13)O2 (centres undefined),8%,32µM*,2%,0%
COc1ccc(C(=O)C(OC(=O)c2ccccc2)c2ccccc2)cc1 (centres undefined),16%,79%,2%,0%
COc1cccc(NC(=S)NC(=O)/C=C/c2ccco2)c1,10µM*,63%,-13%,-16%
Cc1cccc(N(Cc2cc(=O)[nH]c3ccccc23)C(=O)CCl)c1,?,20µM*,3%,-20%
CC1CCN(C(=O)c2ccc(S(=O)(=O)Cc3ccccc3F)c([N+](=O)[O-])c2)CC1,-25%,20µM*,2%,4%
CCc1cc(C(=O)NCC2Cc3cc(C)cc(-c4cc(C(C)=O)ccc4F)c3O2)n(C)n1 (centres undefined),.,-24%,.,.
COc1cccc(N=Cc2nc(-c3ccccc3)oc2OC(C)=O)c1,10µM*,-8%,-23%,3%
CNc1cccccc1=S,5.6µM*,-3%,-18%,-29%
COc1ccc(/C=C/C(=O)c2ccc([N+](=O)[O-])o2)cc1,?,25µM*,-4%,9%
O=C1NC(=O)N(Cc2ccccc2)C(=O)/C1=C\c1ccco1,-48%,?,?,1%
CCc1cccc(NC(=O)c2ccc3c(=O)n4nc(Nc5ccccc5OC)sc4nc3c2)c1,-3%,0%,1%,.
Cc1cc(C(=O)CSc2nnc(-c3ccco3)o2)c(C)n1-c1ccc2c(c1)OCCO2,7%[11.4 µM],?,-14%,4%
Cn1c2c(c(=O)n(C)c1=O)C(C(F)(F)F)(C(F)(F)F)N=C(c1ccc(Cl)cc1)N2,-6%,2.2µM*,-3%,-12%
CC1CCCC(NC(=O)NC(=O)CCl)C1C (centres undefined),2.8µM*,20µM*,3%,-8%
CCc1noc(C)c1C(=O)N1CCOc2ccc(CN3CCCC(C(=O)c4cccnc4)C3)cc2C1 (centres undefined),.,-6%,.,.
O=C1NC(=O)/C(=C\c2ccc(Sc3ccc(Cl)cc3)o2)N1,50µM*,-22%,-9%,-20%
CS(=O)(=O)c1nc([N+](=O)[O-])nn1CCCc1ccccc1,.,18µM*,-5%,8%
CCN(CC)C(=O)c1ccc(C(=O)Nc2ccc(F)cc2)cc1,-4%,41%,-3%,7%
